# Results published in PubChem BioAssay (EPA / NIEHS).
# Values joined by “and” are separate entries in the source; they are usually repeats but may differ in a detail not shown here. Equal entries are not always repeated. Active and inactive are the calls of the source. How the source made its calls: active means hit-call score of the fitted dose curve at least 0.9, where 1 is the maximum; inactive means score below 0.9.
# Legend:
# [1] = read-out: Interleukin-6 (IL6), IL6 (gene 3569); assay: BSK_CASM3C_IL6: BioMAP Diversity Plus: CASM3C Assay for Interleukin-6 (IL6) Biomarker Activity for (AID 2283040); details: primary human coronary artery smooth muscle cells; actives raise or lower the signal
# [2] = read-out: Tissue plasminogen activator (tPA), PLAT (gene 5327); assay: BSK_BE3C_tPA: BioMAP Diversity Plus: BE3C Assay for Tissue plasminogen activator (tPA) Biomarker Activity (AID 2283041); details: primary human bronchial epithelial cells; actives raise or lower the signal;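 on outcome: tPA level quantified by ELISA one day after compound addition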
# How it was run: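 Gain- or loss-of-signal in tPA, measured by ELISA, derived by bidirectional fitting against DMSO. Cells: human primary bronchial epithelial; read at 24 h after chemical dosing.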
# [3] = read-out: Interleukin-8 (IL8), CXCL8 (gene 3576); assay: BSK_CASM3C_IL8: BioMAP Diversity Plus: CASM3C Assay for Interleukin-8 (IL8) Biomarker Activity (AID 2283042); details: primary human coronary artery smooth muscle cells; actives raise or lower the signal;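 further: IL-8 protein level quantified by ELISA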
# [4] = read-out: Human Leukocyte Antigen - DR isotype (HLADR), HLA-DRA (gene 3122); assay: BSK_CASM3C_HLADR: BioMAP Diversity Plus: CASM3C Assay for Human Leukocyte Antigen - DR isotype (HLADR) Biomarker Activity (AID 2283043); details: primary human coronary artery smooth muscle cells; actives raise or lower the signal;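 further: cell-surface HLA-DR protein level quantified by ELISA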
# [5] = read-out: Macrophage colony-stimulating factor (MCSF), CSF1 (gene 1435); assay: BSK_CASM3C_MCSF: BioMAP Diversity Plus: CASM3C Assay for Macrophage colony-stimulating factor (MCSF) Biomarker Activity (AID 2283044); details: primary human coronary artery smooth muscle cells; actives raise or lower the signal;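 further: M-CSF protein amount quantified by ELISA after 24 h exposure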
# [6] = read-out: Low-density lipoprotein receptor (LDLR), LDLR (gene 3949); assay: BSK_CASM3C_LDLR: BioMAP Diversity Plus: CASM3C Assay for Low-density lipoprotein receptor (LDLR) Biomarker Activity (AID 2283045); details: primary human coronary artery smooth muscle cells; actives raise or lower the signal;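 further: LDLR protein level on the cell surface quantified by ELISA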
# [7] = read-out: Monocyte Chemoattractant Protein-1 (MCP1), CCL2 (gene 6347); assay: BSK_CASM3C_MCP1: BioMAP Diversity Plus: CASM3C Assay for Monocyte Chemoattractant Protein-1 (MCP1) Biomarker Activity (AID 2283046); details: primary human coronary artery smooth muscle cells; actives raise or lower the signal;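 further: MCP-1 level quantified by ELISA 24 h after dosing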
# [8] = BSK_CASM3C_Proliferation: Cell Proliferation Assessment in the BioMAP Diversity Plus: CASM3C Assay (AID 2283047); details: primary human coronary artery smooth muscle cells;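 further: sulforhodamine B total protein stain as relative cell number at 560 nm; sub-confluent cells exposed 48 h before staining; fitted both ways against DMSO so gain or loss of cell number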
# [9] = read-out: Monokine induced gamma interferon (MIG), CXCL9 (gene 4283); assay: BSK_CASM3C_MIG: BioMAP Diversity Plus: CASM3C Assay for Monokine induced gamma interferon (MIG) Biomarker Activity (AID 2283048); details: primary human coronary artery smooth muscle cells; actives raise or lower the signal;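 further: MIG protein level measured by ELISA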
# [10] = read-out: serum amyloid A (SAA), SAA1 (gene 6288); assay: BSK_CASM3C_SAA: BioMAP Diversity Plus: CASM3C Assay for serum amyloid A (SAA) Biomarker Activity (AID 2283049); details: primary human coronary artery smooth muscle cells; actives raise or lower the signal;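 further: SAA protein level quantified by ELISA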
# [11] = BSK_CASM3C_SRB: Viability Assessment in the BioMAP Diversity Plus: CASM3C Assay (AID 2283050); details: primary human coronary artery smooth muscle cells;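 further: total protein by SRB staining as cytotoxicity measure in parallel cultures; cells exposed to compound for 24 h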
# [12] = read-out: Thrombomodulin, THBD (gene 7056); assay: BSK_CASM3C_Thrombomodulin: BioMAP Diversity Plus: CASM3C Assay for Thrombomodulin Biomarker Activity (AID 2283051); details: primary human coronary artery smooth muscle cells; actives raise or lower the signal;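 further: thrombomodulin protein level measured by ELISA 24 h after dosing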
# [13] = read-out: Tissue Factor, F3 (gene 2152); assay: BSK_CASM3C_TissueFactor: BioMAP Diversity Plus: CASM3C Assay for Tissue Factor Biomarker Activity (AID 2283052); details: primary human coronary artery smooth muscle cells; actives raise or lower the signal;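 further: cell surface tissue factor protein level read by ELISA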
# [14] = read-out: Interferon-gamma inducible Protein 10 (IP10), CXCL10 (gene 3627); assay: BSK_hDFCGF_IP10: BioMAP Diversity Plus: hDFCGF Assay for Interferon-gamma inducible Protein 10 (IP10) Biomarker Activity (AID 2283053); details: primary human foreskin fibroblasts; actives raise or lower the signal
# How it was run: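 Cells: human dermal foreskin fibroblasts. Exposure: 24 h post-dosing. Detection: IP-10 ELISA, with values expressed against DMSO controls and fitted in both directions.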
# [15] = read-out: Urokinase-type plasminogen activator receptor (uPAR), PLAUR (gene 5329); assay: BSK_CASM3C_uPAR: BioMAP Diversity Plus: CASM3C Assay for Urokinase-type plasminogen activator receptor (uPAR) Biomarker Activity (AID 2283054); details: primary human coronary artery smooth muscle cells; actives raise or lower the signal;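 further: cell-surface uPAR protein level quantified by ELISA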
# [16] = read-out: Vascular cell adhesion molecule 1 (VCAM1), VCAM1 (gene 7412); assay: BSK_CASM3C_VCAM1: BioMAP Diversity Plus: CASM3C Assay for Vascular cell adhesion molecule 1 (VCAM1) Biomarker Activity (AID 2283055); details: primary human coronary artery smooth muscle cells; actives raise or lower the signal;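 further: VCAM-1 protein level quantified by ELISA on the cells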
# [17] = read-out: Collagen III, COL3A1 (gene 1281); assay: BSK_hDFCGF_CollagenIII: BioMAP Diversity Plus: hDFCGF Assay for Collagen III Biomarker Activity (AID 2283056); details: primary human foreskin fibroblasts; actives raise or lower the signal
# How it was run: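 Response relative to DMSO, fitted in both directions, reflects ELISA-measured collagen III in human primary skin fibroblasts 24 h after compound addition.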
# [18] = read-out: Epidermal growth factor receptor (EGFR), EGFR (gene 1956); assay: BSK_hDFCGF_EGFR: BioMAP Diversity Plus: hDFCGF Assay for Epidermal growth factor receptor (EGFR) Biomarker Activity (AID 2283057); details: primary human foreskin fibroblasts; actives raise or lower the signal
# How it was run: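 Dosing human primary skin fibroblasts, then measuring surface EGFR by ELISA at 24 h, gives the endpoint; gains and losses relative to DMSO were fitted in both directions.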
# [19] = read-out: Interleukin-8 (IL8), CXCL8 (gene 3576); assay: BSK_hDFCGF_IL8: BioMAP Diversity Plus: hDFCGF Assay for Interleukin-8 (IL8) Biomarker Activity (AID 2283058); details: primary human foreskin fibroblasts; actives raise or lower the signal
# How it was run: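 Fibroblast monolayers (human foreskin, hDFCGF) received test chemical for 24 h before ELISA detection of IL-8; either increases or decreases relative to DMSO count as activity.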
# [20] = BSK_hDFCGF_Proliferation: Cell Proliferation Assessment in the BioMAP Diversity Plus: hDFCGF Assay (AID 2283059); details: primary human foreskin fibroblasts;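 further: curves fitted for both rise and fall of signal versus DMSO baseline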
# How it was run: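 Total protein read at 560 nm after 0.1% SRB staining of TCA-fixed human skin fibroblasts, […]. Activity is fitted in both directions relative to DMSO as baseline.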
compound,measurement,setting,value
Nc1ccc(N)c([N+](=O)[O-])c1,outcome,[1],inactive
same,outcome,[2],inactive
same,outcome,[3],inactive
same,outcome,[4],inactive
same,outcome,[5],inactive
same,outcome,[6],inactive
same,AC50,[7],7.95 µM (active)
same,outcome,[8],inactive
same,outcome,[9],inactive
same,outcome,[10],inactive
same,outcome,[11],inactive
same,outcome,[12],inactive
same,AC50,[13],0.037 µM (active)
same,outcome,[14],inactive
same,outcome,[15],inactive
same,outcome,[16],inactive
same,outcome,[17],inactive
same,outcome,[18],inactive
same,outcome,[19],inactive
same,AC50,[20],13.4 µM (active)
COC(=O)c1ccc(C(=O)OC)cc1,outcome,[1],inactive
same,outcome,[2],inactive
same,outcome,[3],inactive
same,outcome,[4],inactive
same,outcome,[5],inactive
same,outcome,[6],inactive
same,outcome,[7],inactive
same,outcome,[8],inactive
same,outcome,[9],inactive
same,outcome,[10],inactive
same,outcome,[11],inactive
same,outcome,[12],inactive
same,outcome,[14],inactive
same,outcome,[15],inactive
same,outcome,[16],inactive
same,outcome,[17],inactive
same,outcome,[18],inactive
same,outcome,[19],inactive
same,outcome,[20],inactive
CCCO[Si](OCCC)(OCCC)OCCC,outcome,[1],inactive
same,outcome,[2],inactive
same,outcome,[3],inactive
same,outcome,[4],inactive
same,outcome,[5],inactive
same,outcome,[6],inactive
same,outcome,[7],inactive
same,outcome,[8],inactive
same,outcome,[9],inactive
same,outcome,[10],inactive
same,outcome,[11],inactive
same,outcome,[12],inactive
same,outcome,[13],inactive
same,outcome,[14],inactive
same,outcome,[15],inactive
same,outcome,[16],inactive
same,outcome,[17],inactive
same,outcome,[18],inactive
same,outcome,[19],inactive
same,AC50,[20],31.1 µM (active) and 25.8 µM (active)
CC(C)Cc1ccc(C(C)C(=O)O)cc1 (centres undefined),AC50,[1],5.55 µM (active)
same,outcome,[2],inactive
same,outcome,[3],inactive
same,outcome,[4],inactive
same,outcome,[5],inactive
same,outcome,[6],inactive
same,outcome,[7],inactive
same,AC50,[8],0.2 µM (active)
same,outcome,[9],inactive
same,outcome,[10],inactive
same,outcome,[11],inactive
same,AC50,[12],6.11 µM (active)
same,outcome,[13],inactive
same,outcome,[14],inactive
same,outcome,[15],inactive
same,outcome,[16],inactive
same,AC50,[17],3.33 µM (active)
same,outcome,[18],inactive
same,outcome,[19],inactive
same,outcome,[20],inactive
CC(=O)OCC=C(C)CCC=C(C)CCC=C(C)C,outcome,[1],inactive
same,AC50,[2],3.97 µM (active)
same,outcome,[3],inactive
same,outcome,[4],inactive
same,outcome,[5],inactive
same,outcome,[6],inactive
same,outcome,[7],inactive
same,outcome,[8],inactive
same,outcome,[9],inactive
same,outcome,[10],inactive
same,outcome,[11],inactive
same,outcome,[12],inactive
same,AC50,[13],2.51 µM (active)
same,outcome,[14],inactive
same,outcome,[15],inactive
same,outcome,[16],inactive
same,AC50,[17],4.49 µM (active)
same,outcome,[18],inactive
same,outcome,[19],inactive
same,AC50,[20],17.4 µM (active)
CCCCOCCOCCO,outcome,[1],inactive
same,outcome,[2],inactive
same,outcome,[3],inactive
same,outcome,[4],inactive
same,outcome,[5],inactive
same,outcome,[6],inactive
same,outcome,[7],inactive
same,outcome,[8],inactive
same,outcome,[9],inactive
same,outcome,[10],inactive
same,outcome,[11],inactive
same,outcome,[12],inactive
same,outcome,[13],inactive
same,outcome,[14],inactive
same,outcome,[15],inactive
same,outcome,[16],inactive
same,outcome,[17],inactive
same,outcome,[18],inactive
same,outcome,[19],inactive
same,outcome,[20],inactive
CC(=O)c1ccc(C)cc1,outcome,[1],inactive
same,outcome,[2],inactive
same,outcome,[3],inactive
same,outcome,[4],inactive
same,outcome,[5],inactive
same,outcome,[6],inactive
same,outcome,[7],inactive
same,outcome,[8],inactive
same,outcome,[9],inactive
same,outcome,[10],inactive
same,outcome,[11],inactive
same,outcome,[12],inactive
same,outcome,[13],inactive
same,outcome,[14],inactive
same,outcome,[15],inactive
same,outcome,[16],inactive
same,outcome,[17],inactive
same,outcome,[18],inactive
same,outcome,[19],inactive
same,outcome,[20],inactive
O=C1OC2(c3ccc(O)cc3Oc3cc(O)ccc32)c2ccccc21,outcome,[1],inactive
same,outcome,[2],inactive
same,outcome,[3],inactive
same,outcome,[4],inactive
same,outcome,[5],inactive
same,outcome,[6],inactive
same,outcome,[7],inactive
same,outcome,[8],inactive
same,outcome,[9],inactive
same,outcome,[10],inactive
same,outcome,[11],inactive
same,outcome,[12],inactive
same,outcome,[13],inactive
same,outcome,[14],inactive
same,outcome,[15],inactive
same,outcome,[16],inactive
same,outcome,[17],inactive
same,outcome,[18],inactive
same,outcome,[19],inactive
same,AC50,[20],20 µM (active)
CCC(=O)OCC=Cc1ccccc1,outcome,[1],inactive
same,outcome,[2],inactive
same,outcome,[3],inactive
same,outcome,[4],inactive
same,outcome,[5],inactive
same,outcome,[6],inactive
same,outcome,[7],inactive
same,outcome,[8],inactive
same,outcome,[9],inactive
same,outcome,[10],inactive
same,outcome,[11],inactive
same,outcome,[12],inactive
same,outcome,[13],inactive
same,outcome,[14],inactive
same,outcome,[15],inactive
same,outcome,[16],inactive
same,outcome,[17],inactive
same,outcome,[18],inactive
same,outcome,[19],inactive
same,outcome,[20],inactive
C=C1CC/C=C(\C)CC[C@@H]2[C@@H]1CC2(C)C,outcome,[1],inactive
same,outcome,[2],inactive
same,outcome,[3],inactive
same,outcome,[4],inactive
same,outcome,[5],inactive
same,outcome,[6],inactive
same,outcome,[7],inactive
same,outcome,[8],inactive
same,outcome,[9],inactive
same,outcome,[10],inactive
same,AC50,[11],33.2 µM (active)
same,outcome,[12],inactive
same,outcome,[13],inactive
same,AC50,[14],30.1 µM (active)
same,outcome,[15],inactive
same,AC50,[16],29 µM (active)
same,AC50,[17],13.5 µM (active)
same,outcome,[18],inactive
same,AC50,[19],33.9 µM (active)
same,AC50,[20],6.82 µM (active)
CCOC(=O)CCCCCCCCC(=O)OCC,outcome,[1],inactive
same,outcome,[2],inactive
same,outcome,[3],inactive
same,outcome,[4],inactive
same,outcome,[5],inactive
same,outcome,[6],inactive
same,outcome,[7],inactive
same,outcome,[8],inactive
same,outcome,[9],inactive
same,outcome,[10],inactive
same,outcome,[11],inactive
same,outcome,[12],inactive
same,outcome,[13],inactive
same,outcome,[14],inactive
same,outcome,[15],inactive
same,outcome,[16],inactive
same,outcome,[17],inactive
same,outcome,[18],inactive
same,outcome,[19],inactive
same,outcome,[20],inactive
